Here are results for nine compounds from PubChem BioAssay (Tox21).

Assay [1] addresses Retinoic acid receptor RXR-alpha (Homo sapiens) (UniProt P19793). The assay can be described thus: qHTS assay to identify small molecule agonists of the RXR signaling pathway (AID 1159527; calls by dose curve; also: nearly all actives have a fitted effect of over 35% in size). Put shortly:
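Read-out: beta-lactamase FRET ratio (405 nm excitation, 460 and 530 nm emission) after 2 hr substrate loading at room temperature. Cells were RXR-alpha-UAS-bla HEK 293T treated with compounds for 16 hr in 2% charcoal-stripped FBS medium.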

The nature of assay [2]: qHTS assay to identify small molecule agonists of the RXR signaling pathway - cell viability counter screen (AID 1159529). Also: series mostly up to about 77 µM; nearly all actives have a fitted effect of over 50% in size. Put shortly: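 HEK 293T RXRa-bla cells, 2% CS-FBS; 5 h settle; cpd 16 h 37 C, 5% CO2; CellTiter-Glo 30 min RT, luminescence. Tetraoctyl ammonium bromide as positive control.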
On the technique in general: In qHTS, concentration-response curves come from the screen itself.

Assay [3] is described as follows: qHTS assay to identify small molecule antagonists of the retinoid acid receptor (RAR) signaling pathway - cell viability counter screen (AID 1159551). Also: nearly all actives have a fitted effect of over 35% in size. An outline of the steps:
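Luminescent ATP quantitation (CellTiter-Glo) gave cell viability in C3RL4 cells exposed to test chemicals for 6 h at 37 C alongside 1 uM final retinol.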

The nature of assay [4]: qHTS assay to identify small molecule antagonists of the retinoic acid receptor (RAR) signaling pathway (AID 1159552; also: nearly all actives have a fitted effect of over 50% in size). Put shortly:
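Cells of the C3RL4 line were seeded, incubated overnight, then dosed with compounds in DMSO followed immediately by retinol (1 uM final). Six hours later luciferase detection reagent went in; signal was measured after 30 min at RT.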

Assay [5] in a line: qHTS assay to identify small molecule agonists of the retinoic acid receptor (RAR) signaling pathway (AID 1159553). Put shortly:
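Luminescence from a RARE-driven luciferase reporter in C3RL4 cells served as the read-out, measured after 30 min with detection reagent at room temperature. Compounds in DMSO were applied for 6 hr at 37 C following overnight seeding.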

The nature of assay [6]: qHTS assay to identify small molecule antagonists of the estrogen related receptor (ERR) signaling pathway from Tox21 library - cell viability counter screen (AID 1224834). Also: nearly all actives have a fitted effect of over 30% in size. Also: potency is read from the fitted curve at half-maximal effect. An outline of the steps:
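Fluorescence from CellTiter-Fluor gives the viability read-out, taken 30 min after reagent addition. Before that, ERR cells seeded 6 h earlier were incubated with compounds for 17.5 h at 37 C.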

In assay [7] the target is Luciferin 4-monooxygenase (Photinus pyralis) (UniProt P08659). The assay is described as follows: qHTS assay to identify small molecule inhibitors of firefly luciferase (AID 1224835). Also: series mostly up to about 120 µM; nearly all actives have a fitted effect of over 25% in size. An outline of the steps: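 Quantitative HTS format; KM concentrations of both substrates. Purified P. pyralis FLuc activity quantified from luminescence images.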
Assay [8] is described as follows: qHTS assay to identify small molecule agonists of the constitutive androstane receptor (CAR) signaling pathway - cell viability counter screen (AID 1224836). Also: nearly all actives have a fitted effect of over 45% in size. Also: potency is read from the fitted curve at half-maximal effect. An outline of the steps: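 HepG2-CYP2B6-hCAR, 2500 cells/well, 4 h pre-incubation; cpd 15 conc + PK11195 0.75 uM final; 23 h, 37 C/5% CO2; CellTiter-Fluor, fluorescence.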
Assay [9] in a line: qHTS assay to identify small molecule antagonists of the constitutive androstane receptor (CAR) signaling pathway - cell viability counter screen (AID 1224837). Also: nearly all actives have a fitted effect of over 45% in size. Also: potency is read from the fitted curve at half-maximal effect. An outline of the steps: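 HepG2-CYP2B6-hCAR cells, 2500/well, 4 hr pre-incubation; compound titration, 15 conc.; CITCO 50 nM final; 23 hr, 37 C/5% CO2; CellTiter-Fluor, fluorescence intensity.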
The nature of assay [10]: qHTS assay to identify small molecule antagonists of the estrogen related receptor signaling pathway with the pleiotropic PPARgamma coactivator (PGC) from Tox21 10K library - cell viability counter screen (AID 1224840; active = well fitted cell-killing curve with a large enough effect in the repeat runs, not every such curve was filed as active; also: nearly all actives have a fitted effect of over 40% in size; also: potency is read from the fitted curve at half-maximal effect). An outline of the steps: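 PGC/ERR cells, 2,000/well; 6 h pre-incubation 37 C/5% CO2; cpd in DMSO via pin tool; 17.5 h 37 C; CellTiter-Fluor, 30 min; fluorescence.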

Assay [11] concerns the target Nuclear receptor subfamily 1 group I member 3 (Homo sapiens) (UniProt Q14994). The assay can be described thus: qHTS assay to identify small molecule antagonists of the constitutive androstane receptor (CAR) signaling pathway (AID 1224838).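 Also: HepG2 cells stably expressing hCAR with CYP2B6 luciferase reporter stimulated by CITCO; nearly all actives have a fitted effect of over 40% in size.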 Put shortly: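 HepG2-CYP2B6-hCAR cells; 4 h pre-incubation; cpd (15 conc) + CITCO 50 nM final; 24 h, 37 C/5% CO2; ONE-Glo, luminescence.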

Assay [12] shares this target. The assay is described as follows: qHTS assay to identify small molecule agonists of the constitutive androstane receptor (CAR) signaling pathway (AID 1224839).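 Also: HepG2 cells stably carrying human CAR and a CYP2B6 luciferase reporter; series mostly up to about 92 µM; nearly all actives have a fitted effect of over 15% in size.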 An outline of the steps:
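HepG2-CYP2B6-hCAR cells, 2500/well, 4 h pre-incubation; compounds 15 conc.; PK11195 0.75 uM final; 24 h, 37 C/5% CO2; ONE-Glo luciferase read.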

Assay [13] is described as follows: qHTS assay to identify small molecule antagonists of the estrogen related receptor signaling pathway with the pleiotropic PPARgamma coactivator (PGC) from Tox21 10K library (AID 1224841; call rule not given here; also: actives are mostly falling curves and most rising ones were filed inactive; nearly all actives have a fitted effect of over 50% in size; also: potency is read from the fitted curve at half-maximal effect). Put shortly:
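PGC/ERR cell line, 2,000 cells/well; 6 h pre-incubation 37 C/5% CO2; compounds (DMSO) pinned in; 18 h, 37 C; One-Glo, 30 min RT; luminescence.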

Assay [14] can be described thus: qHTS assay to identify small molecule agonists of the estrogen related receptor signaling pathway with the pleiotropic PPARgamma coactivator (PGC) from Tox21 10K library (AID 1224842). Also: nearly all actives have a fitted effect of over 15% in size. An outline of the steps: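 PGC/ERR reporter cells (NTP line) were seeded 2,000 per well, rested 6 h at 37 C/5% CO2, then pin-dosed with compounds in DMSO for 18 h at 37 C; luciferase read by One-Glo luminescence after 30 min at room temperature.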

Assay [15] in a line: qHTS assay to identify small molecule antagonists of the estrogen related receptor (ERR) signaling pathway - cell viability counter screen (AID 1224818).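 Also: series mostly up to about 46 µM; viability measured after 17.5 h of compound exposure.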 An outline of the steps: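 Multiplexed counter screen to separate cytotoxic compounds from true ERR modulators. ERR cells received DMSO-dissolved compounds after a 6 h pre-incubation, were exposed 17.5 h at 37 C, then assayed with CellTiter-Fluor fluorescence.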

The nature of assay [16]: qHTS assay to identify small molecule antagonists of the estrogen related receptor signaling pathway with the pleiotropic PPARgamma coactivator (PGC) cell viability counter screen (AID 1224822; also: series mostly up to about 46 µM). An outline of the steps:
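Cells: PGC/ERR, 2,000/well, 1536-well format. Pre-incubation 6 h, 37 C/5% CO2. Compound exposure 17.5 h, 37 C. Detection: CellTiter-Fluor, 30 min, fluorescence.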

Assay [17] is described as follows: qHTS assay to identify small molecule antagonists of the estrogen related receptor (ERR) signaling pathway (AID 1224819;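 also: luminescence from an ERR-driven luciferase reporter measured with One-Glo reagent; series mostly up to about 46 µM; nearly all actives have a fitted effect of over 50% in size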). An outline of the steps: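 Seed ERR cells 2,000/well; rest 6 h at 37 C/5% CO2; pin compounds in DMSO; incubate 18 h at 37 C; add One-Glo; wait 30 min at room temperature; measure luminescence.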
Assay [18] is described as follows: qHTS assay to identify small molecule agonists of the estrogen related receptor (ERR) signaling pathway (AID 1224820). Put shortly: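 Quantitative HTS of the LOPAC library used NTP ERR reporter cells treated 18 h at 37 C. Signal is luminescence after One-Glo addition and a 30 min room-temperature incubation.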

“And” between values parts separate entries of the source, which are not always exact repeats. Equal values may be shown once. Results filed as inconclusive are left out. The source made the active and inactive calls. Unless noted, calls follow the shape of the dose curve; as a rule, active = well fitted curve in the direction sought with a large enough effect in the repeat runs; inconclusive = weak or mixed curves; inactive = no such curve, though single readings can be large; an effect the other way counts as inactive or inconclusive.

Luciferin 4-monooxygenase (Photinus pyralis), sequence (P08659 whole entry, looked up): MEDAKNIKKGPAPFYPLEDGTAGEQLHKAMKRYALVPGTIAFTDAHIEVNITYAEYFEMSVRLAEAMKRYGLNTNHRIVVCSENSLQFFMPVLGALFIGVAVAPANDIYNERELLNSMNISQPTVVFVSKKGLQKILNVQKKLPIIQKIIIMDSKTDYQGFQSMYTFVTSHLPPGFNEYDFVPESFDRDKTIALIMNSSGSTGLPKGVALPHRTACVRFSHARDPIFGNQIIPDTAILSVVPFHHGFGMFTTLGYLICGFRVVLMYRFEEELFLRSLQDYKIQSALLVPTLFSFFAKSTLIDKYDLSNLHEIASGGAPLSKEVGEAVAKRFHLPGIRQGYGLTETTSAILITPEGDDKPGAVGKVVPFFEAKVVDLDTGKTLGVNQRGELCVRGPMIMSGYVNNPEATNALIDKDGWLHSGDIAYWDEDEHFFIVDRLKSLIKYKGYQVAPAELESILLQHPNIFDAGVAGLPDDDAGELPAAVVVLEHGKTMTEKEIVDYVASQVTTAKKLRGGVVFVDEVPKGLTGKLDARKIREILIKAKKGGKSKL
Nuclear receptor subfamily 1 group I member 3 (Homo sapiens), sequence (Q14994 whole entry, looked up): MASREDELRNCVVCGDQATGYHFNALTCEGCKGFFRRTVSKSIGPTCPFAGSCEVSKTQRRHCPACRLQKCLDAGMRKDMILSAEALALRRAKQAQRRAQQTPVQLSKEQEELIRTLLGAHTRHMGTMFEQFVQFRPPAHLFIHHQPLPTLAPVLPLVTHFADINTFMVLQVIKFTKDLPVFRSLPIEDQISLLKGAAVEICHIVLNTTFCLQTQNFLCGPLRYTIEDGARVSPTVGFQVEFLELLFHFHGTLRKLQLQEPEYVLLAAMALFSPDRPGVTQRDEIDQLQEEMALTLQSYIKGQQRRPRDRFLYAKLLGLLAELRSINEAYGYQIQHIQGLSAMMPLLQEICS
Retinoic acid receptor RXR-alpha (Homo sapiens), sequence (P19793 whole entry, looked up): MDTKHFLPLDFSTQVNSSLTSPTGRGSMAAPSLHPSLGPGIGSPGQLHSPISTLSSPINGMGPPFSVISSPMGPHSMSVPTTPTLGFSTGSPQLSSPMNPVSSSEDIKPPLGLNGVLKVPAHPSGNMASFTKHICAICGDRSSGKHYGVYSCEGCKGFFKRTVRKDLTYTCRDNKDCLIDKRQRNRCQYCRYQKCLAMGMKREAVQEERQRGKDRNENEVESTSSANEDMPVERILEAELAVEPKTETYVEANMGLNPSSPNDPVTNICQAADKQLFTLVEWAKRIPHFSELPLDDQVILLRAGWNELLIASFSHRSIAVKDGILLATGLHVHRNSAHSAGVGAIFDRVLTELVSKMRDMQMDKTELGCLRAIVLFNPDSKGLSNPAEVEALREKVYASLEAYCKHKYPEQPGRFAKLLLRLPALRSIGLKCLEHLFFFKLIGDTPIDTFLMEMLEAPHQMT

Turning to `Cc1ccc(C)c(OCCCC(C)(C)C(=O)O)c1`, the Potency result in [1], in assay [2], in assay [4], in assay [6], in assay [7] and in assay [8] was “inactive” throughout. Further, the Potency entry in [9] and in [10] was “inactive” throughout. The result in assay [3] and in assay [5] was inactive.

Regarding `O=C1CN(/N=C/c2ccc([N+](=O)[O-])o2)C(=O)N1`, the Potency result in assay [1], in [2], in [4], in [7], in [11] and in assay [12] was “inactive” each time. The Potency result in [14] is “inactive”. In addition, the compound was classed as inactive in [3] and in assay [5]. For the same compound, the Potency in assay [6] is 30.5 µM (active) and 61.1 µM (active); in assay [8] it was 27.2 µM (active) and 21.7 µM (active) and 13.3 µM (active); in assay [9], 27.2 µM (active) and 21.7 µM (active) and 21.1 µM (active); in assay [10] it was 54.3 µM (active); in [13] it was 19.3 µM (active) and 24.3 µM (active) and 16.8 µM (active).

Turning to `CCC1(c2ccccc2)C(=O)NCNC1=O`, the Potency entry in [1], in assay [2], in [4], in [6], in assay [7] and in assay [8] was “inactive” each time. In addition, the Potency result in assay [9], in [11], in [12] and in assay [10] was “inactive” in each case. The compound was classed as inactive in assay [3], in assay [5], in assay [15] and in assay [16].

Consider `CNC[C@H](O)c1cccc(O)c1`, for which the Potency result in assay [1], in assay [2], in assay [4], in assay [18], in [6] and in [8] was “inactive” each time. Further, the Potency entry in assay [9], in assay [11], in assay [12] and in [10] was “inactive” in each case. Also, the compound was classed as inactive in [3], in [5], in assay [15], in assay [17] and in assay [16].

As for `C[C@]12C=CC(=O)C=C1CC[C@@H]1[C@@H]2[C@@H](O)C[C@@]2(C)[C@H]1CC[C@]2(O)C(=O)CO`, the Potency result in assay [1], in assay [2], in assay [4], in assay [6], in assay [7] and in assay [8] was “inactive” in each case. Moreover, the Potency result in assay [9], in assay [11], in assay [12] and in [10] was “inactive” each time. Besides, the call in [3] and in assay [5] was inactive.

Take `CC(O)CO` (stereo not drawn): the Potency entry in assay [1], in assay [2], in [4], in [6], in assay [7] and in assay [8] was “inactive” in each case. Besides, the Potency result in assay [9], in assay [10], in assay [13] and in assay [14] was “inactive” throughout. Moreover, the outcome in assay [3] and in assay [5] was inactive.

With `Cc1noc(NS(=O)(=O)c2ccc(N)cc2)c1C`, the Potency result in assay [1], in assay [2], in assay [4], in [6], in [7] and in assay [8] was “inactive” each time. The Potency entry in assay [9], in assay [11], in assay [12] and in assay [10] was “inactive” throughout. Also, the result in assay [3] and in [5] was inactive.

On to `CC(C)[C@@H]1CC[C@@H](C)C[C@H]1O`, for which the Potency entry in assay [1], in [2], in assay [4], in assay [6], in assay [7] and in assay [8] was “inactive” throughout. The Potency result in assay [9], in assay [11], in assay [12] and in [10] was “inactive” throughout. Besides, the compound was called inactive in assay [3] and in assay [5].

Take `C1N2CN3CN1CN(C2)C3`: the Potency result in [1], in assay [2], in assay [4], in assay [6], in assay [7] and in assay [8] was “inactive” in each case. For the same compound, the Potency result in [9], in [11], in [12] and in assay [10] was “inactive” each time. Moreover, the compound was classed as inactive in [3] and in assay [5].
